Measurements from PubChem BioAssay AID624417 (National Center for Advancing Translational Sciences (NCATS), 2012).
Hit rate of the full screen: of about 410,000 compounds, about 6,400 (1.6%) were called active. About 20% were inconclusive and are not listed. The call rests on the fitted dose curve; in most records, active means well fitted inhibition curve with a large enough effect; inconclusive means small, poorly fitted or top-dose-only effect; inactive means no such curve, though single readings can be large or run the other way. Many of the other results were omitted from the sample, so actives are more common in it than they were. Peptide text beside a SMILES is read from it. * marks the point of attachment. Bz = O=C(c1ccccc1)*

The molecules below were run against Glucagon-like peptide 1 receptor (Homo sapiens) (UniProt P43220) (assay: qHTS of GLP-1 Receptor Inverse Agonists (Inhibition Mode)). Conditions: HEK293 GLP-1R CRE-luciferase, luminescence, 24 h, GLP-1R form is constitutively active; series mostly up to 38.3 µM.
Summary of the method: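 Inverse agonism was detected as reduced cAMP-driven luciferase luminescence after 24 h compound treatment. The cells were HEK293 clones expressing constitutively active human GLP-1R with the reporter. Reporter-only and GPR119 cell lines served as counterscreen controls.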
Further: nearly all actives have a fitted effect of over 55% in size.
Potency means the concentration at half of the fitted maximal effect.

Glucagon-like peptide 1 receptor (Homo sapiens), sequence (P43220 whole entry, looked up): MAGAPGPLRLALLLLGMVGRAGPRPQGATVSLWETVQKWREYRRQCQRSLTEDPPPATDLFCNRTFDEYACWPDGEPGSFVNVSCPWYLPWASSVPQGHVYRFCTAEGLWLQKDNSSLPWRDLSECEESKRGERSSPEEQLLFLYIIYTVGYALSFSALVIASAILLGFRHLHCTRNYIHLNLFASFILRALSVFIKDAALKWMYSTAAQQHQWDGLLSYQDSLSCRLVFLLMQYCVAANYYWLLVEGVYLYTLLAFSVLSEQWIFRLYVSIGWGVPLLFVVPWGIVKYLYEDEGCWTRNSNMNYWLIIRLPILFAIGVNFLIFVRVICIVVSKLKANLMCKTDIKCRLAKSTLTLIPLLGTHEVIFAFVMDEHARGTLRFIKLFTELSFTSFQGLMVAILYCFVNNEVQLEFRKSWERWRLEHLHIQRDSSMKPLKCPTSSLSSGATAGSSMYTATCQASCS

Potency, active:
CCCCCCSc1ccc([C@@H]2[C@@H]3C(=O)N(CC)C(=O)[C@@H]3[C@]3(C(=O)OC)CCCCN23)cc1OC 11.2 µM
CCCCNC(=O)N(O)C1N(/N=C/c2ccccc2O)C(=S)SC1(C)C (stereo unspecified) 11.2 µM
CCCc1c(C(=O)Nc2ccc(F)cc2)cnn1-c1ccccc1 10 µM
Cc1ccc(NNC(=O)C2CCC2)cc1C 6.31 µM
CC1=NN(c2cccc(Cl)c2)C(=O)C12CC(C)=C(C)CS2 (stereo unspecified) 10 µM
O=C(Nc1ccc(Cl)cn1)c1ccc2c(c1)OCCO2 7.08 µM
O=C(NC(=S)Nc1ccccc1N1CCCCC1)c1ccc(F)cc1 12.6 µM
Nc1nonc1-n1nnc(C(=O)N/N=C/c2c[nH]c3ccccc23)c1-c1ccccc1 12.6 µM
COc1ccccc1C(CNC(=O)c1cccc(NS(=O)(=O)c2ccc(Br)cc2)c1)N(C)C (stereo unspecified) 10 µM
Cc1ccc(NC(=O)c2cccc(S(=O)(=O)N3CCCc4ccccc43)c2)nc1 7.94 µM
Cc1cccc(Nc2nc(-c3ccccc3)cs2)n1 3.16 µM
O=C1OC(Oc2ccc(Br)cc2)(c2ccccc2)c2ccccc21 (stereo unspecified) 10 µM
CCN1CCN(c2ncc3c(n2)CC(c2ccccc2O)CC3=O)CC1 (stereo unspecified) 10 µM
Cc1cccc(C(=O)N2c3nc(-c4ccco4)nn3C3(CCCCC3)[C@@H]3CCCC[C@@H]32)c1 11.2 µM
O=C(O)c1cccc(N=NN2CCCCCC2)c1 3.55 µM
CCOc1cccc(/C=C/c2ccc3ccccc3n2)c1OC(C)=O 10 µM
O=[N+]([O-])c1cc(Br)c(O)c(/C=N/Nc2nc3ccccc3s2)c1 4.47 µM
CCN(CC)CCN(C(=O)c1ccc2c(c1)CCCC2)c1nc2c(OC)cccc2s1 11.2 µM
O=C(C1CCN(S(=O)(=O)c2ccc(Br)s2)CC1)N1CCN(C2CCCCC2)CC1 10 µM

Potency, inactive:
COc1cccc(Nc2nc3ccccc3c3nncn23)c1
Cc1ccccc1-c1ccc2c(c1)O[C@@H](CN(C)Cc1ccc(C(=O)O)cc1)[C@@H](C)CN([C@H](C)CO)S2(=O)=O
CCc1cccc(NC(=O)CCNS(=O)(=O)c2cccc3nonc23)c1
Cc1ccc(S(=O)(=O)N(CCc2ccccc2)c2ccc3c(c2)C2CC3CCN2C(=O)OCc2ccccc2)cc1 (stereo unspecified)
CC1Cc2ccccc2N1S(=O)(=O)c1cccc(C(=O)OCC(=O)N2CCOCC2)c1 (stereo unspecified)
CSc1ncccc1C(=O)NCC(c1ccco1)N1CCCCC1 (stereo unspecified)
O=C1CCC(=O)N1CCC(=O)N(C(=O)NC1CCCCC1)C1CCCCC1
CC(C)n1c(SCC(=O)Nc2ccccc2N2CCCCC2)nc2c1c(=O)n(C)c(=O)n2C
CC(C)CNC(=O)C1(C)CCCN1C(=O)CSc1ccccc1 (stereo unspecified)
CCOC(=O)C1(C)CCCN(C(=O)c2ccc(N(C)C)cc2)C1 (stereo unspecified)
CC1(C(=O)NS(=O)(=O)c2cccc(F)c2)CCN1C(=O)Cc1ccc(Cl)cc1Cl (stereo unspecified)
COc1ccccc1CNC(=O)c1cc(-c2cc(F)ccc2OC)n[nH]1
O=C(NC(Cc1ccccc1)C(=O)N1CCCC1C(=O)O)c1ccccc1 (stereo not drawn) (Bz-Phe-Pro-OH; configuration not given here)
Cc1ccccc1NC(=S)N(CCCN1CCOCC1)Cc1cccs1
C[C@H](CO)N1C[C@H](C)[C@@H](CN(C)Cc2ccc3c(c2)OCO3)OCc2cnnn2CCCC1=O
Cc1ccc(Cl)cc1NC(=O)CSc1nc2ccccc2nc1Cc1ccccc1
O=C(NCc1ccccc1)C1CNCC(C(=O)NCc2ccccc2)C1 (stereo unspecified)
CCCOc1ccc(NC(=O)CC2C(=O)N(c3ccccc3)C(=O)N2Cc2ccco2)cc1 (stereo unspecified)
O=C1NC[C@H](Cc2ccc(O)cc2)N(C[C@@H]2CCCN2C[C@H](Cc2ccccc2)N2C[C@H](Cc3ccccc3)N(CC3CCCCC3)C(=O)C2=O)C1=O
C[C@@H]1Cn2cnc(C(=O)Nc3ccc(CNC(=O)OC(C)(C)C)cc3)c2C(=O)N1
O=C1NC(O)CCN1C1CC(O)C(CO)O1 (stereo unspecified)
CCOc1ccc(C(=O)Nc2ccc3nc4c(c(Nc5ccccc5OC)c3c2)CCCC4)cc1
Nc1ncnc2c1ncn2[C@@H]1O[C@H](C(=O)NS(=O)(=O)c2c(Cl)nc3sccn23)[C@@H](O)[C@H]1O
CCc1ccccc1OCC(=O)Nc1nnc(C2CC2)s1
C=C1C(=O)OC2C1CCC(C)=CCCC1(C)OC21 (stereo unspecified)
CCN(CC)C(=O)CN(c1cccc(OC)c1)S(=O)(=O)c1ccc(C)cc1
CC1(C(=O)NS(=O)(=O)c2ccc(C#N)cc2)CCN1C(=O)CC1CCCC1 (stereo unspecified)
Cc1cccc(-c2cnc(C(O)c3cc(C)cc(C)c3)[nH]2)c1 (stereo unspecified)
Cc1c(C(=O)NCC2CC2)sc(=O)n1Cc1cccc(F)c1
CC1(C)CC(=O)C=C(c2ccccc2CO)C1=O
Cc1noc(C)c1NC(=O)N(C)C[C@@H]1Oc2cc(Br)ccc2S(=O)(=O)N([C@@H](C)CO)C[C@H]1C
CCN(CC)S(=O)(=O)c1ccc(N2CCCC2)c(NS(=O)(=O)c2cccs2)c1
COc1ccc(N2CCC(N3CCN(C)C(CCO)C3)CC2)cc1 (stereo unspecified)
O=C1OCCC1=COCCCCOC=C1CCOC1=O
COc1ccc(CC(=O)N/N=C/c2cc([N+](=O)[O-])cc(Br)c2O)cc1
COCCNc1ncnc2c1c(-c1ccccc1)cn2-c1ccc(C)c(Cl)c1
O=C(NCC(O)c1nc2ccccc2[nH]1)c1ccc(Br)cc1 (stereo unspecified)
COC(=O)c1ccc2nc(-c3cccc(Br)c3)c(Cc3ccccc3C(F)(F)F)n2c1
Cc1ccc(NC(=O)[C@H](Cc2ccccc2)NC(=O)CC[C@H]2O[C@@H](n3ccc(=O)[nH]c3=O)[C@H](O)[C@@H]2O)cc1C
CCc1nc2ccc(C(=O)N3CCN(S(=O)(=O)CC)CC3)cn2c1N(C=O)CCC(C)C
CCCCn1c(CCCNC(=O)CC)nc2ccccc21
O=c1c2cc(Br)ccc2nc(-c2cccc(Cl)c2)n1O
C[C@]12c3[nH]c4ccc(Cl)cc4c3CCN1C(=O)[C@@H](CC(=O)NCCCn1ccnc1)C[C@@H]2C(=O)N1CCOCC1
Cc1cc(C)cc(C(=O)NCCN2CCOCC2)c1
CC1=C(C(=O)N2CCOCC2)CC(CC(=O)NCCN2CCOCC2)C(=O)N1CCC1=CCCCC1 (stereo unspecified)
COc1ccc(NC(=O)CSc2nnnn2-c2cccc(OC)c2)cc1
Cc1sc2ncnc(SCC(=O)NC3CCS(=O)(=O)C3)c2c1C (stereo unspecified)
O=C(NCc1ccccc1)C1=C[C@@H](c2ccccc2)C[C@@H](OCCCCO)O1
OCCc1ccc(NCCc2ccco2)cc1
Cc1ccc(C)c(OCC(=O)N2CCN(C(=O)c3ccco3)CC2)c1
CCN(CC)CCCNC(=O)c1cn(C)c2ccc(S(=O)(=O)N(C)C3CCCCC3)cc2c1=O
CCNC(=O)CCc1nc(-c2ccc(C)cc2)no1
CCOc1ccccc1C1CC(c2ccccc2)Nc2nc(N)nn21 (stereo unspecified)
O=C(NN=Cc1ccccc1O)NN=Cc1ccccc1O
CCCOc1ccc(F)cc1-c1cc(C(=O)Nc2ccc(F)cc2)[nH]n1
Cc1ccc(C)c(NC(=O)CN(C)C(=O)COc2ccc3ccccc3c2)c1
CCCNC(=O)C1(C)CCCN(C(=O)c2oc3ccccc3c2C)C1 (stereo unspecified)
CC(=O)N1Cc2cc(C(=O)NCc3cccc(F)c3)nc(-c3cccc(C4=CCCC4)c3)c2[C@H]1CCO
CNC[C@H]1OCc2cnnn2CCCC(=O)N([C@H](C)CO)C[C@@H]1C
COC(=O)[C@]12CCCCC=C1N(Cc1ccco1)C(=O)[C@H](CC(=O)NCC1CCCCC1)C2
CC(=O)Nc1ccc2c3c(ccc([N+](=O)[O-])c13)CC2
CCOc1c(Br)cc(/C=C2\C(=O)N(CCC#N)N=C2C)cc1OC
CCCCNC(=O)c1nc(C2CCN(S(=O)(=O)c3ccc(F)c(F)c3)CC2)oc1-c1cccc(C(F)(F)F)c1
COc1ccc(C(=O)O)cc1S(=O)(=O)NC1CCN(Cc2ccccc2)CC1
O=C1NC[C@H](CCCCN2CCN(CCc3ccccc3)C(=O)C2=O)N(CC2CCCCC2)C1=O
O=C(Nc1ccccc1)c1ccccc1Br
CC1CCCCN1C(=S)NCc1ccccc1 (stereo unspecified)
CCC(C(=O)Nc1c(C)cccc1C)n1c(-c2cc(C)cs2)nc2ccccc21 (stereo unspecified)
COC(=O)C[C@@H]1C=C[C@@H](NC(=O)c2ccc3c(c2)OCO3)[C@@H](CO)O1
COC(=O)C1(C(=O)OC)C/C=C\CN(S(=O)(=O)c2ccccc2[N+](=O)[O-])CCC1
CCCCN(CC)CCCNC(=O)CS(=O)(=O)Cc1nc(-c2cccc(OC)c2)oc1C
CCCNC(=O)C[C@@H]1CC[C@@H]2[C@H](COC[C@H](O)CN2C(=O)c2cc(Cl)cc(Cl)c2)O1
